Measured values from PubChem BioAssay (NCI).
Compounds without any hit were thinned out: in the full panel of roughly 83,000, 20% have a hit.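 Single-dose data. Exposure time 48 hours. Values below 10 considered active.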 Active and inactive are the calls of the source.

Columns and labels:
Assay in all cases: NCI-60 one-dose screen, 48 h (100 = growth as untreated, 0 = no growth, -100 = all killed)
Details in all cases: 10 µM unless noted
NCI-H23 lung = system: NCI-H23 lung
NCI-H226 lung = system: NCI-H226 lung
NCI-H322M lung = system: NCI-H322M lung
HOP-62 NSCLC = system: HOP-62 NSCLC
NCI-H460 lung = system: NCI-H460 lung
HOP-92 NSCLC = system: HOP-92 NSCLC
NCI-H522 lung = system: NCI-H522 lung
A549/ATCC NSCLC = system: A549/ATCC NSCLC
786-0 renal = system: 786-0 renal
COLO 205 colon = system: COLO 205 colon

Measured: growth

Cc1cc(F)ccc1S(=O)(=O)Nc1cc(-c2c(O)ccc3ccccc23)c(O)c2ccccc12
active: NCI-H522 lung -36.2%
inactive: NCI-H23 lung 16.7% | NCI-H226 lung 47.3% | NCI-H322M lung 79% | HOP-62 NSCLC 80.1% | NCI-H460 lung 16.3% | HOP-92 NSCLC 19.1% | A549/ATCC NSCLC 20.4% | 786-0 renal 76.2% | COLO 205 colon 14.3%

Cc1cc2nc3c4ccccc4n(CCN(C)C)c3nc2cc1C
active: NCI-H23 lung 8.98% | NCI-H322M lung 0.121% | HOP-62 NSCLC 2.09% | NCI-H460 lung -32.7% | NCI-H522 lung -19.1% | A549/ATCC NSCLC -33.8% | COLO 205 colon -29.8%
inactive: NCI-H226 lung 11.3% | HOP-92 NSCLC 28.1% | 786-0 renal 23.2%

CN1C(=O)/C(=C/c2ccc(C(=O)Nc3ncc(Cc4ccc(F)cc4)s3)cc2)SC1=S
inactive: NCI-H23 lung 62.1% | NCI-H226 lung 65.3% | NCI-H322M lung 52% | HOP-62 NSCLC 44.9% | NCI-H460 lung 20.2% | HOP-92 NSCLC 44.2% | NCI-H522 lung 39% | A549/ATCC NSCLC 46.8% | 786-0 renal 51.9% | COLO 205 colon 72.3%

CCCCCn1sc(=O)n(Cc2ccc(CNC(=O)OCc3ccc4c(Cl)cc(Cl)c(O)c4n3)cc2)c1=O
inactive: NCI-H23 lung 73.2% | NCI-H226 lung 65.8% | NCI-H322M lung 55.7% | HOP-62 NSCLC 41.7% | NCI-H460 lung 27.1% | HOP-92 NSCLC 76.2% | NCI-H522 lung 66.1% | A549/ATCC NSCLC 49.7% | 786-0 renal 61.2% | COLO 205 colon 106%

O=C(O)CCCn1c(SCc2c(Cl)cccc2Cl)nc2ccsc2c1=O
inactive: NCI-H23 lung 33.6% | NCI-H226 lung 43.4% | NCI-H322M lung 48.3% | HOP-62 NSCLC 45.2% | NCI-H460 lung 10.2% | HOP-92 NSCLC 24.5% | A549/ATCC NSCLC 34.4% | 786-0 renal 23.9%
active: NCI-H522 lung -3.68% | COLO 205 colon 3.82%

Cc1c2cc[nH]c(=O)c2c(C)c2c1[nH]c1ccc(OC(=O)c3ccccc3)cc12
active: NCI-H460 lung 1.23% | A549/ATCC NSCLC 6.49%
inactive: NCI-H23 lung 24.4% | NCI-H226 lung 38.5% | NCI-H322M lung 40.8% | HOP-62 NSCLC 18.7% | HOP-92 NSCLC 40.9% | NCI-H522 lung 26.9% | 786-0 renal 44.9% | COLO 205 colon 30.4%

CC(C)C[C@@H](C(=O)N[C@H](C(=O)OC1CCCC1)c1ccccc1)[C@H](O)C(=O)NO
inactive: NCI-H23 lung 55.6% | NCI-H226 lung 70.1% | NCI-H322M lung 69.2% | HOP-62 NSCLC 26.9% | NCI-H460 lung 92.4% | HOP-92 NSCLC 65.7% | NCI-H522 lung 41.1% | A549/ATCC NSCLC 56% | 786-0 renal 67.8% | COLO 205 colon 78.6%

C[C@H]1[C@H](C)CC[C@]2(C(=O)O)CC[C@]3(C)C(=CC[C@@H]4[C@@]5(C)C[C@@H](Cc6cn([C@@H]7O[C@H](CO)[C@@H](O)[C@H](O)[C@H]7O)nn6)[C@H](O)C(C)(C)[C@@H]5CC[C@]43C)[C@H]12
inactive: NCI-H23 lung 97.7% | NCI-H226 lung 94.3% | NCI-H322M lung 102% | HOP-62 NSCLC 88.9% | NCI-H460 lung 107% | HOP-92 NSCLC 95.6% | NCI-H522 lung 103% | A549/ATCC NSCLC 89% | 786-0 renal 94.6% | COLO 205 colon 105%

CCNC(=O)Oc1ccc(/C(=C(/C)Cc2ccc(OC)cc2)c2ccc(OCCN3CCCCCC3)cc2)cc1
inactive: NCI-H23 lung 75.9% | NCI-H226 lung 96.2% | NCI-H322M lung 95.5% | HOP-62 NSCLC 84.4% | NCI-H460 lung 30.6% | HOP-92 NSCLC 40.8% | NCI-H522 lung 54.2% | A549/ATCC NSCLC 54.9% | 786-0 renal 72% | COLO 205 colon 28.7%

CCCCN1C(=O)/C(=c2\sc3n(c2=O)NC2C(N=3)N(CC)C(=O)N2CC)c2ccccc21 (stereo not drawn)
inactive: NCI-H23 lung 46.9% | NCI-H226 lung 70.4% | NCI-H322M lung 69.9% | HOP-62 NSCLC 71.7% | NCI-H460 lung 35.3% | HOP-92 NSCLC 60% | NCI-H522 lung 21.4% | A549/ATCC NSCLC 36.6% | 786-0 renal 53.6% | COLO 205 colon 24.9%

COc1ccc(Nc2ncccc2NC(=O)c2cn(Cc3cccc(Oc4ccccc4)c3)nn2)cc1OC
inactive: NCI-H23 lung 76% | NCI-H226 lung 92.4% | NCI-H322M lung 83.7% | HOP-62 NSCLC 88% | NCI-H460 lung 97.4% | HOP-92 NSCLC 81.6% | NCI-H522 lung 77.1% | A549/ATCC NSCLC 86.7% | 786-0 renal 90.5% | COLO 205 colon 81.4%

N#C/C(=C\c1ccc(Br)cc1)c1cc2ccccc2[nH]1
inactive: NCI-H23 lung 92.1% | NCI-H226 lung 92.7% | NCI-H322M lung 91.6% | HOP-62 NSCLC 86.3% | NCI-H460 lung 96.1% | HOP-92 NSCLC 70.4% | NCI-H522 lung 85% | 786-0 renal 93.3% | COLO 205 colon 105%

CCC(CC)(N(CC(=O)O)CC(=O)O)C(CC)(CC)N(CC(=O)O)CC(=O)O
inactive: NCI-H23 lung 106% | NCI-H226 lung 106% | NCI-H322M lung 122% | HOP-62 NSCLC 103% | NCI-H460 lung 108% | HOP-92 NSCLC 95.6% | NCI-H522 lung 100% | 786-0 renal 109% | COLO 205 colon 113%
